In article PMC7862700, “An all-to-all approach to the identification of sequence-specific readers for epigenetic DNA modifications on cytosine”:

Experiments:
Experiment in all cases: DAPPL (digital affinity profiling via proximity ligation, sequencing); 10 mM Tris-HCl pH 7.5, 50 mM NaCl, 1 mM DTT, 4% glycerol, room temperature, 30 min; GST-TFs on glutathione beads, 16-mer random dsDNA library, 0.1% formaldehyde crosslink after washing; high values mean tight binding
FLI1 = target: T1, FLI1 (Homo sapiens, UniProt Q01543 1-452); settings: protein: recombinant; tags: N-terminal GST; dsDNA, one strand shown
T1 sequence: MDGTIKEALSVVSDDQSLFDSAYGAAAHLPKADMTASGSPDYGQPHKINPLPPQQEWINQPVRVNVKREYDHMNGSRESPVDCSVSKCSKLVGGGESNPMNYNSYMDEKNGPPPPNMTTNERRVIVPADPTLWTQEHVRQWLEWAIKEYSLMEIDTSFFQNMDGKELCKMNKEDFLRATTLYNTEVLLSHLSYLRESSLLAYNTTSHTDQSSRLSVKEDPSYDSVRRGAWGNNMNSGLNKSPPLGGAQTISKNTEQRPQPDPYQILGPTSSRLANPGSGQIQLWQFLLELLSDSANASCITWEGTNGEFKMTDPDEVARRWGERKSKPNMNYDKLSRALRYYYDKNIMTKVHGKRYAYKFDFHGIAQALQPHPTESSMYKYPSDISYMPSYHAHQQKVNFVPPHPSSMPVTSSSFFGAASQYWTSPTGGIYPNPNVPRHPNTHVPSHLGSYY
Method in brief: (§1)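 Human transcription factors were made in yeast as GST fusions, captured on glutathione beads and barcoded with DNA. With a tag-only sample included, the pool was incubated with 200 nmole of a random double-stranded 16-mer DNA library in Tris/NaCl/DTT/glycerol buffer at room temperature for 30 min, then crosslinked with 0.1% formaldehyde after washing, ligated by proximity, amplified and sequenced. For binding signal, each hexamer's read frequency for a factor is divided by its frequency for the tag-only sample.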

ELK1 = target: T2, ELK1 (Homo sapiens, UniProt P19419 1-428); settings: protein: recombinant; tags: N-terminal GST; dsDNA, one strand shown
T2 sequence: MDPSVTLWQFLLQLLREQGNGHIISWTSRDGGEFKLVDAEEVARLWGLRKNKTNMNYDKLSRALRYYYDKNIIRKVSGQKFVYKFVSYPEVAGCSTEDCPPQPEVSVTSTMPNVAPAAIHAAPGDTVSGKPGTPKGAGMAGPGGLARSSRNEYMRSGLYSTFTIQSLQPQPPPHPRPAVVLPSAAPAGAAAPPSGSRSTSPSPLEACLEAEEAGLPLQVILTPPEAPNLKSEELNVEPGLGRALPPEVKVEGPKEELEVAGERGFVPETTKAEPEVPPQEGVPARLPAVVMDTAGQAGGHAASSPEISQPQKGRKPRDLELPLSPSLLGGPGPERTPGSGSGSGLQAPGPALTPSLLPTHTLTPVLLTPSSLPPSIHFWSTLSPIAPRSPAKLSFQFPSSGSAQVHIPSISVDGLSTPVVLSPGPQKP
Method in brief: as §1

GABPA = target: T3, GABPA (Homo sapiens, UniProt Q06546 1-454); settings: protein: recombinant; tags: N-terminal GST; dsDNA, one strand shown
T3 sequence: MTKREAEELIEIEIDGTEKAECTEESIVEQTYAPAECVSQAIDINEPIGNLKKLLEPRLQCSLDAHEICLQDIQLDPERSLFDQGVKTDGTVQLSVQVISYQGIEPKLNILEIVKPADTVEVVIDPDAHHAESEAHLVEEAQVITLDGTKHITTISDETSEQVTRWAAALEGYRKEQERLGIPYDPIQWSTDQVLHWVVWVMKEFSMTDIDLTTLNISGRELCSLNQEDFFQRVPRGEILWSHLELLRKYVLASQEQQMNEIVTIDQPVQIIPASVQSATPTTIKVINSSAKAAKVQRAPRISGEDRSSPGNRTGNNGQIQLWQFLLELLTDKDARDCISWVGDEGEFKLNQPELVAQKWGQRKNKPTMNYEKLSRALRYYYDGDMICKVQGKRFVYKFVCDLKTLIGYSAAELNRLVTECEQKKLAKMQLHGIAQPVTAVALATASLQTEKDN
Method in brief: as §1

ERG = target: T4, ERG (Homo sapiens, UniProt P11308 1-479); settings: protein: recombinant; tags: N-terminal GST; dsDNA, one strand shown
T4 sequence: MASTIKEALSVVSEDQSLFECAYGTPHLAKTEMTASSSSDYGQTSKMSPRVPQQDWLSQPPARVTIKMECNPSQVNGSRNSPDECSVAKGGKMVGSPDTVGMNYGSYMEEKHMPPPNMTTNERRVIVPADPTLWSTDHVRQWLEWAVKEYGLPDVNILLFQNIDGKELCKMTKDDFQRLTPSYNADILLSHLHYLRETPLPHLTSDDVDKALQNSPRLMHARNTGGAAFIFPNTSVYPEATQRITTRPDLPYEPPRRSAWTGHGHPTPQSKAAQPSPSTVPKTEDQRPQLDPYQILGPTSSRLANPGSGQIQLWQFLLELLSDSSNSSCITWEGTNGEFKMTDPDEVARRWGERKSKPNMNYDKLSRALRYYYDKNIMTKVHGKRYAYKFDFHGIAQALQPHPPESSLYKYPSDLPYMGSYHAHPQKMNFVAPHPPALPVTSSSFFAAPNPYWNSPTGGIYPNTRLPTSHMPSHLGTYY
Method in brief: as §1

ELF1 = ELF1 (Homo sapiens, UniProt P32519 1-619); settings: protein: recombinant; tags: N-terminal GST; dsDNA, one strand shown
Sequence of ELF1 (P32519 whole entry): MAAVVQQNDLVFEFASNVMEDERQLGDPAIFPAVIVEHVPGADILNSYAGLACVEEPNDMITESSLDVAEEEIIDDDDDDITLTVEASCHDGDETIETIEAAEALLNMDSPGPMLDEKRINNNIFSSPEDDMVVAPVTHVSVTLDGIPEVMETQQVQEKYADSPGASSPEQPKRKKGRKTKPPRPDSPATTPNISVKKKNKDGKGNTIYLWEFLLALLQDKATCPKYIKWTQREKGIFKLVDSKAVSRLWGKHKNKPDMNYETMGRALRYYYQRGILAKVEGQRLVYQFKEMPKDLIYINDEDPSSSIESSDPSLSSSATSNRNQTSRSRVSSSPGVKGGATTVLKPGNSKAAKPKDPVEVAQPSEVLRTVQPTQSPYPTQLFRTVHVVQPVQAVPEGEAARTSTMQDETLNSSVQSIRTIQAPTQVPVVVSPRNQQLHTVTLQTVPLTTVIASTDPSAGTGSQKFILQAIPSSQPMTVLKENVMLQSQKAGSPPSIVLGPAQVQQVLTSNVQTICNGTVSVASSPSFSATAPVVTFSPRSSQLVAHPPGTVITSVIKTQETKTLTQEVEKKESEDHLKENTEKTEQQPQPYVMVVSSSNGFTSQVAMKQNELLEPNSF
Method in brief: as §1

EHF = target: T5, EHF (Homo sapiens, UniProt Q9NZC4 1-300); settings: protein: recombinant; tags: N-terminal GST; dsDNA, one strand shown
T5 sequence: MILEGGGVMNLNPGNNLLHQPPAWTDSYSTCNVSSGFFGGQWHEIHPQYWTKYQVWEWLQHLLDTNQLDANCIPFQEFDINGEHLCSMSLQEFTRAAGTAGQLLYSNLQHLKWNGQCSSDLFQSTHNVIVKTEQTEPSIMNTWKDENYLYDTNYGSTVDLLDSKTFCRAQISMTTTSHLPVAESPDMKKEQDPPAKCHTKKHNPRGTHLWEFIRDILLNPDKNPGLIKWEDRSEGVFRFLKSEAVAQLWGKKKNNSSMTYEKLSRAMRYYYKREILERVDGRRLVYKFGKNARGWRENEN
Method in brief: as §1

SPI1 = SPI1 (Homo sapiens, UniProt P17947 1-270); settings: protein: recombinant; tags: N-terminal GST; dsDNA, one strand shown
Method in brief: as §1

SPIB = SPIB (Homo sapiens, UniProt Q01892 1-262); settings: protein: recombinant; tags: N-terminal GST; dsDNA, one strand shown
Sequence of SPIB (Q01892 whole entry): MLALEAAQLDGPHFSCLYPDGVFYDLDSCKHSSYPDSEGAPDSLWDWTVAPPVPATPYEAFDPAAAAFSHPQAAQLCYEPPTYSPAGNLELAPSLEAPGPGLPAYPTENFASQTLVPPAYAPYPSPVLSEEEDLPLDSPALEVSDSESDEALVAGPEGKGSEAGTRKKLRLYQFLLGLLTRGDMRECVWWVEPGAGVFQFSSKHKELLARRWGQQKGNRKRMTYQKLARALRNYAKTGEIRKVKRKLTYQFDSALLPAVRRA
Method in brief: as §1

ELK3 = target: T6, ELK3 (Homo sapiens, UniProt P41970 1-407); settings: protein: recombinant; tags: N-terminal GST; dsDNA, one strand shown
T6 sequence: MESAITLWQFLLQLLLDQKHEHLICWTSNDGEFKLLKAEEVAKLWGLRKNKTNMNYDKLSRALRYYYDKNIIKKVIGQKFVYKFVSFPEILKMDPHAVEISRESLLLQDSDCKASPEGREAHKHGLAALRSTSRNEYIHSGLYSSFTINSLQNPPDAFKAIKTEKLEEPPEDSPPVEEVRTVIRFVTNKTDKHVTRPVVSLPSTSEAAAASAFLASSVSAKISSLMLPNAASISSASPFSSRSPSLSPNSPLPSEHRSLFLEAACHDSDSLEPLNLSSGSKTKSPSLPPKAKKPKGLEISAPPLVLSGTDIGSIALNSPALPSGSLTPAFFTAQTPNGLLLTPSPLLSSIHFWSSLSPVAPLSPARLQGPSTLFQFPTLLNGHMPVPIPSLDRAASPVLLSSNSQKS
Method in brief: as §1

FEV = target: T7, FEV (Homo sapiens, UniProt Q99581 1-238); settings: protein: recombinant; tags: N-terminal GST; dsDNA, one strand shown
T7 sequence: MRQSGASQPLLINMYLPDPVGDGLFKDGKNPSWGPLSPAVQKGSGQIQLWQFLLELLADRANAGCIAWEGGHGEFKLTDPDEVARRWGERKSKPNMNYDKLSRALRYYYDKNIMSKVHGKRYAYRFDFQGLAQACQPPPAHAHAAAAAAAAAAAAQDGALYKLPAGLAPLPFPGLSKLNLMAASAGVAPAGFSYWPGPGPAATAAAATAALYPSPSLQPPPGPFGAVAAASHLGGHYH
Method in brief: as §1

ETV5 = ETV5 (Homo sapiens, UniProt P41161 1-510); settings: protein: recombinant; tags: N-terminal GST; dsDNA, one strand shown
Sequence of ETV5 (P41161 whole entry): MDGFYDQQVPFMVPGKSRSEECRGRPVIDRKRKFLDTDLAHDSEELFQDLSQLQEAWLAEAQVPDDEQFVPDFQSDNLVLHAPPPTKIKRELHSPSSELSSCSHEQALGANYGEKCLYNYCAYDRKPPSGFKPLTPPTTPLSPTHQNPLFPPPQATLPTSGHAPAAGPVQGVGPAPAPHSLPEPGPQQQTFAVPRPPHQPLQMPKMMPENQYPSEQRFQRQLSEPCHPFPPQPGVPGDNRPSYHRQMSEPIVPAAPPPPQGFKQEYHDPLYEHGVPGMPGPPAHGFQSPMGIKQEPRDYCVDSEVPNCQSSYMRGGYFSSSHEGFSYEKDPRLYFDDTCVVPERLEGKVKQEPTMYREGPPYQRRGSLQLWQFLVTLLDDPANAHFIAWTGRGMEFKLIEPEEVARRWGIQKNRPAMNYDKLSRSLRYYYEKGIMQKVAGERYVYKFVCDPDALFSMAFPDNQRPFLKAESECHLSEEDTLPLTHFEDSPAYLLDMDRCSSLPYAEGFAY
Method in brief: as §1

HSF1 = HSF1 (Homo sapiens, UniProt Q00613 1-529); settings: protein: recombinant; tags: N-terminal GST; chain copies: 3; dsDNA, one strand shown
Sequence of HSF1 (Q00613 whole entry): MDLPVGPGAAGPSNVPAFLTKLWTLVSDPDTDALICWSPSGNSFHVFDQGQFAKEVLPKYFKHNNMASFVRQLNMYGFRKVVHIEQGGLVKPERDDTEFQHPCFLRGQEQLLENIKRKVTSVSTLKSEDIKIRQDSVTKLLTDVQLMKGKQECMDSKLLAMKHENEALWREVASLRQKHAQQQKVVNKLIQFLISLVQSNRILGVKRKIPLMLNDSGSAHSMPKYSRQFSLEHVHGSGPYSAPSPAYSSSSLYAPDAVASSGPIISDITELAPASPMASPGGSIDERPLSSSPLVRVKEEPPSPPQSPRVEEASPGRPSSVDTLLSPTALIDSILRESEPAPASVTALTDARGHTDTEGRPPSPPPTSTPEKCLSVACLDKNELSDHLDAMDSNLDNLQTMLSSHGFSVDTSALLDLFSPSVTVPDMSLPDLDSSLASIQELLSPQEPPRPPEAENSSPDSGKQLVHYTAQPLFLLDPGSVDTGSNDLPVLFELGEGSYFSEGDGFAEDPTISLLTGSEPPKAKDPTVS
Method in brief: as §1

SPIC = target: T8, SPIC (Homo sapiens, UniProt Q8N5J4 1-248); settings: protein: recombinant; tags: N-terminal GST; dsDNA, one strand shown
T8 sequence: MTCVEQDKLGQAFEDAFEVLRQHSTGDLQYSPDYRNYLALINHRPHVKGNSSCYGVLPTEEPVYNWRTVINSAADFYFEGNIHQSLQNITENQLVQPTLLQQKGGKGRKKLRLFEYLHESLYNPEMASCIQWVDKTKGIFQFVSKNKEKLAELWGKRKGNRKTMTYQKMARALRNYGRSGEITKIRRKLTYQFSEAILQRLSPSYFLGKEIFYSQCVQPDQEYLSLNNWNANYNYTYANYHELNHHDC
Method in brief: as §1

ELF4 = ELF4 (Homo sapiens, UniProt Q99607 1-663); settings: protein: recombinant; tags: N-terminal GST; dsDNA, one strand shown
Sequence of ELF4 (Q99607 whole entry): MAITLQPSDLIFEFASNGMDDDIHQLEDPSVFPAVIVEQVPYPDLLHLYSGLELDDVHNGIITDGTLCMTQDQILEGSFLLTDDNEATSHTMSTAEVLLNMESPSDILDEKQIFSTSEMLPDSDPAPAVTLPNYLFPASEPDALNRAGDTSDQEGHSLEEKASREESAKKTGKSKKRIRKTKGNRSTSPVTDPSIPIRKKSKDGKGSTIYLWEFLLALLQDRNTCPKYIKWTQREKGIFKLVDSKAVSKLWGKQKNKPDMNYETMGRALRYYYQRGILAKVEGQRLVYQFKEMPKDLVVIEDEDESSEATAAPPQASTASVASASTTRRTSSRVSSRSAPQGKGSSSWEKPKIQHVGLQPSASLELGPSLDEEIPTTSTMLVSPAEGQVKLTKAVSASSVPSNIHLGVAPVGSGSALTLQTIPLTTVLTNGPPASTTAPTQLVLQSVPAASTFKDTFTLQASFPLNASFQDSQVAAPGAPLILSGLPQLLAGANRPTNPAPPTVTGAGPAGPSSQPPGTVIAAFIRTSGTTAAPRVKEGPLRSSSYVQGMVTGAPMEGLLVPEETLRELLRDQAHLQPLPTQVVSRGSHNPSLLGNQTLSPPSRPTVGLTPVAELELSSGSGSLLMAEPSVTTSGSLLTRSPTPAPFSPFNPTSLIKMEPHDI
Method in brief: as §1

ELK4 = target: T9, ELK4 (Homo sapiens, UniProt P28324-2 1-405); settings: protein: recombinant; tags: N-terminal GST; dsDNA, one strand shown
T9 sequence: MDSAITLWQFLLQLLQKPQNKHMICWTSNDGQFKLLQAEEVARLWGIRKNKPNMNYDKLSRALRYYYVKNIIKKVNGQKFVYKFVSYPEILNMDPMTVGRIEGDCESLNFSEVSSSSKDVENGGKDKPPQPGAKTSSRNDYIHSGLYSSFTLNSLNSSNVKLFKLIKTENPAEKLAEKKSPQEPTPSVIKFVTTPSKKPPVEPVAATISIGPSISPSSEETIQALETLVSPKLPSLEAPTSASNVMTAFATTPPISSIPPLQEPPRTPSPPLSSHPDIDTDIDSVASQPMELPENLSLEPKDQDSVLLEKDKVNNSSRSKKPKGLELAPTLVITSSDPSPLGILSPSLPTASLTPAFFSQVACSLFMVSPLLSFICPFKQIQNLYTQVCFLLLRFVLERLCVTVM
Method in brief: as §1

ETV2 = target: T10, ETV2 (Homo sapiens, UniProt O00321 1-342); settings: protein: recombinant; tags: N-terminal GST; dsDNA, one strand shown
T10 sequence: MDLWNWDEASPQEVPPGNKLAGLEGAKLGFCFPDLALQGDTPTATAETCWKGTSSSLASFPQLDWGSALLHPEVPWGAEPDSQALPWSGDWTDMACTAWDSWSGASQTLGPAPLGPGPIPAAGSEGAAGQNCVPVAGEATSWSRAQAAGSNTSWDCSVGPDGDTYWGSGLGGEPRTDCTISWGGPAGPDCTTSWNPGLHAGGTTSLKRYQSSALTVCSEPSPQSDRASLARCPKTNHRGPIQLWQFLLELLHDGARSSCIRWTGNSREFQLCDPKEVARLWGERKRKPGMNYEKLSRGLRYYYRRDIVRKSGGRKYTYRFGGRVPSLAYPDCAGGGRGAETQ
Method in brief: as §1

ELF3 = target: T11, ELF3 (Homo sapiens, UniProt P78545 1-371); settings: protein: recombinant; tags: N-terminal GST; dsDNA, one strand shown
T11 sequence: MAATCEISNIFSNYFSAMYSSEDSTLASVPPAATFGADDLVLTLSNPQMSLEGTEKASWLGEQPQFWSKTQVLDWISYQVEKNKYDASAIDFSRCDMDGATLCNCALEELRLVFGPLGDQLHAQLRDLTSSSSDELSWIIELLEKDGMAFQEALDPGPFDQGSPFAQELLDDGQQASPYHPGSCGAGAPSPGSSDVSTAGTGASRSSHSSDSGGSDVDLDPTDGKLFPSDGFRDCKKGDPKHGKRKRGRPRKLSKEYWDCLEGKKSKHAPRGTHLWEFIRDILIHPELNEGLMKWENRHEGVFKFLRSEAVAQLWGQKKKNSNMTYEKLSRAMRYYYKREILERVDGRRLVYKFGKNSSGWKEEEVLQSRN
Method in brief: as §1

CRX = CRX (Homo sapiens, UniProt O43186 1-299); settings: protein: recombinant; tags: N-terminal GST; dsDNA, one strand shown
Sequence of CRX (O43186 whole entry): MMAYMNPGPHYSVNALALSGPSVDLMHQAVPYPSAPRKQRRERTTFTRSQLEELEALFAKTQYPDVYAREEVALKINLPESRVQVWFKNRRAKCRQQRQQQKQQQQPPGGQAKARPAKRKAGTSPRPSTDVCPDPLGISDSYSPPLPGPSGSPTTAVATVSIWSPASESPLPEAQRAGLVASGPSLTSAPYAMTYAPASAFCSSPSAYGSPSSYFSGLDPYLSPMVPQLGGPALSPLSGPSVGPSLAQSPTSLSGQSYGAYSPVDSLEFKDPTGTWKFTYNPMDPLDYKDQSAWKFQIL
Method in brief: as §1

ETV1 = ETV1 (Homo sapiens, UniProt P50549 1-477); settings: protein: recombinant; tags: N-terminal GST; dsDNA, one strand shown
Sequence of ETV1 (P50549 whole entry): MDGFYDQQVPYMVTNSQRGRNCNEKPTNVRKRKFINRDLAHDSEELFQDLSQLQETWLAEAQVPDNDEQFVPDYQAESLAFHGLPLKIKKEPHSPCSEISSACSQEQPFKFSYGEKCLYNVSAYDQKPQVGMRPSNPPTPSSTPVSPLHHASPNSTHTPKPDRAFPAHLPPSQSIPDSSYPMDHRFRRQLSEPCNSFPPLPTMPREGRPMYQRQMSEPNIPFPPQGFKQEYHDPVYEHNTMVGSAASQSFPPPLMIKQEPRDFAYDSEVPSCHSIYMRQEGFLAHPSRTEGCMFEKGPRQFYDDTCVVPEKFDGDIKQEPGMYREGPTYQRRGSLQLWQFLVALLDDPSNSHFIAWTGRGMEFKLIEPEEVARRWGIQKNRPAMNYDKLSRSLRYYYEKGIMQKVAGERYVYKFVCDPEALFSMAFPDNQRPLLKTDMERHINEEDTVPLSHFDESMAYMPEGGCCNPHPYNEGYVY
Method in brief: as §1

For CTTTAA, the binding signal (FLI1) was 1.37 fold enrichment (6-mer frequency, TF over GST control), the binding signal (ELK1) was 1.27 fold enrichment (6-mer frequency, TF over GST control) and the binding signal (GABPA) was 1.28 fold enrichment (6-mer frequency, TF over GST control). For the same sequence, the binding signal (ERG) was 1.27 fold enrichment (6-mer frequency, TF over GST control), the binding signal (ELF1) was 1.33 fold enrichment (6-mer frequency, TF over GST control) and the binding signal (EHF) was 1.2 fold enrichment (6-mer frequency, TF over GST control). The binding signal (SPI1) was 1.39 fold enrichment (6-mer frequency, TF over GST control), the binding signal (SPIB) was 1.19 fold enrichment (6-mer frequency, TF over GST control) and the binding signal (ELK3) was 1.28 fold enrichment (6-mer frequency, TF over GST control). For the same sequence, the binding signal (FEV) was 1.23 fold enrichment (6-mer frequency, TF over GST control), the binding signal (ETV5) was 1.24 fold enrichment (6-mer frequency, TF over GST control) and the binding signal (HSF1) was 1.58 fold enrichment (6-mer frequency, TF over GST control). For the same sequence, the binding signal (SPIC) was 1.36 fold enrichment (6-mer frequency, TF over GST control), the binding signal (ELF4) was 1.26 fold enrichment (6-mer frequency, TF over GST control) and the binding signal (ELK4) was 1.28 fold enrichment (6-mer frequency, TF over GST control). For the same sequence, the binding signal (ETV2) was 1.27 fold enrichment (6-mer frequency, TF over GST control), the binding signal (ELF3) was 1.39 fold enrichment (6-mer frequency, TF over GST control) and the binding signal (CRX) was 2.25 fold enrichment (6-mer frequency, TF over GST control). The binding signal (ETV1) was 1.3 fold enrichment (6-mer frequency, TF over GST control).
